From PMC7862700, “An all-to-all approach to the identification of sequence-specific readers for epigenetic DNA modifications on cytosine” come the findings set out here.

Holding throughout (assay): DAPPL (digital affinity profiling via proximity ligation, sequencing); 10 mM Tris-HCl pH 7.5, 50 mM NaCl, 1 mM DTT, 4% glycerol, room temperature, 30 min; GST-TFs on glutathione beads, 16-mer random dsDNA library, 0.1% formaldehyde crosslink after washing; high values mean tight binding
What all share (conditions): protein: recombinant; tags: N-terminal GST; dsDNA, one strand shown

One experiment concerns the target T1, FLI1 (Homo sapiens, UniProt Q01543 1-452).
T1 sequence: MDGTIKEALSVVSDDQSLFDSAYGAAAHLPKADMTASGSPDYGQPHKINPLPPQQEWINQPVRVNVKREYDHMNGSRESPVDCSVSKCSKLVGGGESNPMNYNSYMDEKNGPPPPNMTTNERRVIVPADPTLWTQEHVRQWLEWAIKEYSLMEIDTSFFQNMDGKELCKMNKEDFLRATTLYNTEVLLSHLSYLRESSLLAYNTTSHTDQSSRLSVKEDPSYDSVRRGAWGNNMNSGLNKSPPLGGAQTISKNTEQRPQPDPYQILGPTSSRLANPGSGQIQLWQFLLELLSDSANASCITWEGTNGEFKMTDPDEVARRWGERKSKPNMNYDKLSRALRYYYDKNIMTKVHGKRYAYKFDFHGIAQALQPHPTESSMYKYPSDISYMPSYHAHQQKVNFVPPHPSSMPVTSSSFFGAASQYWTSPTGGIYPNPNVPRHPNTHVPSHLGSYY
Put shortly: (§1)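 Binding signal is given per hexamer as its read frequency for a factor divided by its frequency in the tag-only sample. GST-fused human transcription factors were expressed in yeast, captured on glutathione beads, barcoded with DNA and pooled with that sample, then incubated with 200 nmole of a 16-mer random double-stranded DNA library in Tris/NaCl/DTT/glycerol buffer for 30 min at room temperature. The pools were then washed, crosslinked, proximity-ligated, amplified by PCR and sequenced on an Illumina NextSeq500.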

A further experiment has as its target T2, ELK1 (Homo sapiens, UniProt P19419 1-428).
T2 sequence: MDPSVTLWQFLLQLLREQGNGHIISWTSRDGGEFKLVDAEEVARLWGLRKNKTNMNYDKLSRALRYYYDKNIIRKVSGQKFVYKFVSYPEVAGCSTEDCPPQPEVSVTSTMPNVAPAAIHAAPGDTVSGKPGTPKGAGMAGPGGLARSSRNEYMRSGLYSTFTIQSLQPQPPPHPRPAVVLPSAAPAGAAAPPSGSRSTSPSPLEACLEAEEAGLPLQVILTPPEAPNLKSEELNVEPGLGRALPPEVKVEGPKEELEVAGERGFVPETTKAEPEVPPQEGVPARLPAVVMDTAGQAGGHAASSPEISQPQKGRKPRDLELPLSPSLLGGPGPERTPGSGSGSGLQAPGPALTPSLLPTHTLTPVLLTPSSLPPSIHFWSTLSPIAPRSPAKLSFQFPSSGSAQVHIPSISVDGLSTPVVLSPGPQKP
Put shortly:
as §1

The target of a further experiment is T3, GABPA (Homo sapiens, UniProt Q06546 1-454).
T3 sequence: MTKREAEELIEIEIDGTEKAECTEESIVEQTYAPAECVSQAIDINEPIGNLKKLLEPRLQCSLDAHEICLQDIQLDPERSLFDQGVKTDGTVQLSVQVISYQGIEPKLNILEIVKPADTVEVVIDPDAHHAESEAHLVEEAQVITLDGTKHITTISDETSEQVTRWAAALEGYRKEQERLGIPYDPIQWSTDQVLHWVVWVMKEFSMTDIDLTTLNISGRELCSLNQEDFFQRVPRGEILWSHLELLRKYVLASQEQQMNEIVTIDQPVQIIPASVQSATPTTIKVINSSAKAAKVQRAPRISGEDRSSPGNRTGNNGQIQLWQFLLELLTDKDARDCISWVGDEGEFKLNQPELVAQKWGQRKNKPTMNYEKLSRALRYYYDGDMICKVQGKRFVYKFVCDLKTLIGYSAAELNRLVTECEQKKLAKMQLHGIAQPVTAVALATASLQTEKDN
In short, it runs like this:
as §1

Another experiment has as its target T4, ERG (Homo sapiens, UniProt P11308 1-479).
T4 sequence: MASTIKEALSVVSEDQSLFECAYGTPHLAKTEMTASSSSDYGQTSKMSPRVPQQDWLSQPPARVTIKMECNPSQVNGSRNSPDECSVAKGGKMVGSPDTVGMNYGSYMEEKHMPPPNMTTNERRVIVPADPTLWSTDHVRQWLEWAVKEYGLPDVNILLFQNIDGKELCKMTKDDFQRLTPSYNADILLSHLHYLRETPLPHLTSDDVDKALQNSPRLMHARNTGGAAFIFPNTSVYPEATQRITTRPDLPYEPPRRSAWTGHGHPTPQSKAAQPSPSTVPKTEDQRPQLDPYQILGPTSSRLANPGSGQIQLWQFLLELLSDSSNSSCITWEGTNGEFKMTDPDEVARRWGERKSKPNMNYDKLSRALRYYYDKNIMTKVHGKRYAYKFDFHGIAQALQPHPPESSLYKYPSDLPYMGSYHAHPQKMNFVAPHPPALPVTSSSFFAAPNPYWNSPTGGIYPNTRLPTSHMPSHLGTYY
In short, it runs like this: as §1

The target of a further experiment is ELF1 (Homo sapiens, UniProt P32519 1-619). In short, it runs like this:
as §1

The target of another experiment is T5, EHF (Homo sapiens, UniProt Q9NZC4 1-300).
T5 sequence: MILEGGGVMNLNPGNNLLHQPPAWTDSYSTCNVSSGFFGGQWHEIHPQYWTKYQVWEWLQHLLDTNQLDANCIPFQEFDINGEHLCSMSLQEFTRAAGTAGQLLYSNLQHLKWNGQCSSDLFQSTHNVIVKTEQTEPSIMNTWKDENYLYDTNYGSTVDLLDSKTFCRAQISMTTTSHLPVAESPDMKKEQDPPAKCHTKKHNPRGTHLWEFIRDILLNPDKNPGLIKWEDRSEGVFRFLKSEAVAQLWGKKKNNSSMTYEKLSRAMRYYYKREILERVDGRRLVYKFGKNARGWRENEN
Put shortly:
as §1

Another experiment addresses SPI1 (Homo sapiens, UniProt P17947 1-270). Put shortly: as §1
A further experiment deals with SPIB (Homo sapiens, UniProt Q01892 1-262). Put shortly: as §1
The next experiment concerns the target T6, ELK3 (Homo sapiens, UniProt P41970 1-407).
T6 sequence: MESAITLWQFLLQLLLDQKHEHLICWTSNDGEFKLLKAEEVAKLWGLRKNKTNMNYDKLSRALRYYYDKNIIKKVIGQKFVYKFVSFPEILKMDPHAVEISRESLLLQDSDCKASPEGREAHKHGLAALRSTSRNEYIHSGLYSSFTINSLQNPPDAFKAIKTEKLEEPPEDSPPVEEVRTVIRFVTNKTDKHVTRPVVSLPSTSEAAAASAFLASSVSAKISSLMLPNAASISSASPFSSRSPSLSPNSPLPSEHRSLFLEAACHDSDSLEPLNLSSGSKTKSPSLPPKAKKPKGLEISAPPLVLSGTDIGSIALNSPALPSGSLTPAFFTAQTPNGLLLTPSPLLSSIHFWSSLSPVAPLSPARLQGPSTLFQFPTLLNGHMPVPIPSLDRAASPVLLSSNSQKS
In short, it runs like this:
as §1

Sequence of SPIB (Q01892 whole entry): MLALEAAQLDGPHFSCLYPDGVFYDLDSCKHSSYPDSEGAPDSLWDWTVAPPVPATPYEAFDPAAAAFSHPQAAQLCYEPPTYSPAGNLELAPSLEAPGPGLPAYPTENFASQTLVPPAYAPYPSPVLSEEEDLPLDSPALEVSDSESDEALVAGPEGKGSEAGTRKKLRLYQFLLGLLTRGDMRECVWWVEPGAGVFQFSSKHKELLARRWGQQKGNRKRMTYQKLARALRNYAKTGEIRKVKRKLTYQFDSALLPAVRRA
Sequence of ELF1 (P32519 whole entry): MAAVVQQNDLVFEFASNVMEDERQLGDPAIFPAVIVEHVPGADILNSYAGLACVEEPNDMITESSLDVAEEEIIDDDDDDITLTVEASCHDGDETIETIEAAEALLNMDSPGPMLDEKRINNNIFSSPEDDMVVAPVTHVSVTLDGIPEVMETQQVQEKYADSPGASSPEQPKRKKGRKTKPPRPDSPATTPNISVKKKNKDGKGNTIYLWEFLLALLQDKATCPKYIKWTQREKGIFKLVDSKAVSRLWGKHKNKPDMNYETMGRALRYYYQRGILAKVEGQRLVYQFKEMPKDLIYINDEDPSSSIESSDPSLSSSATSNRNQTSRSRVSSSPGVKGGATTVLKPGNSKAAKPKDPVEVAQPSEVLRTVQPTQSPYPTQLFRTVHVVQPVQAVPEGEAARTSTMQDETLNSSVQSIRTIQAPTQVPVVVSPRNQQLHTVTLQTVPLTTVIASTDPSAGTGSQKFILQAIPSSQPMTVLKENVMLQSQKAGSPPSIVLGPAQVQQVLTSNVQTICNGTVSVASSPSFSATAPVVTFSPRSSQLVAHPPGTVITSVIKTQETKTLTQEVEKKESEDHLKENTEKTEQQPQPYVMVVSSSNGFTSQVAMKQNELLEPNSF

CTACTT: the binding signal is 1.85 fold enrichment (6-mer frequency, TF over GST control) with FLI1; 1.77 fold enrichment (6-mer frequency, TF over GST control) with ELK1; 1.72 fold enrichment (6-mer frequency, TF over GST control) with GABPA; 1.96 fold enrichment (6-mer frequency, TF over GST control) with ERG; 1.85 fold enrichment (6-mer frequency, TF over GST control) in the experiment with ELF1; 1.92 fold enrichment (6-mer frequency, TF over GST control) with EHF. For the same sequence, the binding signal was 2.05 fold enrichment (6-mer frequency, TF over GST control) with SPI1; 1.96 fold enrichment (6-mer frequency, TF over GST control) in the experiment with SPIB; 1.88 fold enrichment (6-mer frequency, TF over GST control) in the experiment with ELK3.
Consider TTACCC, for which the binding signal with FLI1 is 1.3 fold enrichment (6-mer frequency, TF over GST control); with ELK1, 1.44 fold enrichment (6-mer frequency, TF over GST control); with GABPA it was 1.3 fold enrichment (6-mer frequency, TF over GST control); in the experiment with ERG it was 1.34 fold enrichment (6-mer frequency, TF over GST control); with ELF1, 1.38 fold enrichment (6-mer frequency, TF over GST control); in the experiment with EHF it was 1.43 fold enrichment (6-mer frequency, TF over GST control). The binding signal with SPI1 is 1.35 fold enrichment (6-mer frequency, TF over GST control); with SPIB, 1.45 fold enrichment (6-mer frequency, TF over GST control); with ELK3, 1.39 fold enrichment (6-mer frequency, TF over GST control).
For the sequence CTGCAT, the binding signal with FLI1 is 1.42 fold enrichment (6-mer frequency, TF over GST control); in the experiment with ELK1, 1.51 fold enrichment (6-mer frequency, TF over GST control); in the experiment with GABPA, 1.41 fold enrichment (6-mer frequency, TF over GST control); with ERG, 1.41 fold enrichment (6-mer frequency, TF over GST control); with ELF1 it was 1.47 fold enrichment (6-mer frequency, TF over GST control); with EHF, 1.47 fold enrichment (6-mer frequency, TF over GST control). Further, the binding signal with SPI1 is 1.42 fold enrichment (6-mer frequency, TF over GST control); in the experiment with SPIB, 1.65 fold enrichment (6-mer frequency, TF over GST control); in the experiment with ELK3 it was 1.39 fold enrichment (6-mer frequency, TF over GST control).
In the case of GTCTCG, the binding signal was 1.36 fold enrichment (6-mer frequency, TF over GST control) in the experiment with FLI1; 1.37 fold enrichment (6-mer frequency, TF over GST control) with ELK1; 1.3 fold enrichment (6-mer frequency, TF over GST control) with GABPA; 1.26 fold enrichment (6-mer frequency, TF over GST control) with ERG; 1.32 fold enrichment (6-mer frequency, TF over GST control) in the experiment with ELF1; 1.28 fold enrichment (6-mer frequency, TF over GST control) with EHF. Also, the binding signal with SPI1 is 1.33 fold enrichment (6-mer frequency, TF over GST control); with SPIB, 1.43 fold enrichment (6-mer frequency, TF over GST control); in the experiment with ELK3 it was 1.37 fold enrichment (6-mer frequency, TF over GST control).
On to CATTTT, for which the binding signal was 1.24 fold enrichment (6-mer frequency, TF over GST control) with FLI1; 1.04 fold enrichment (6-mer frequency, TF over GST control) in the experiment with ELK1; 1.23 fold enrichment (6-mer frequency, TF over GST control) in the experiment with GABPA; 1.14 fold enrichment (6-mer frequency, TF over GST control) with ERG; 1.18 fold enrichment (6-mer frequency, TF over GST control) in the experiment with ELF1; 1.16 fold enrichment (6-mer frequency, TF over GST control) in the experiment with EHF. The binding signal in the experiment with SPI1 was 1.39 fold enrichment (6-mer frequency, TF over GST control); with SPIB, 1.23 fold enrichment (6-mer frequency, TF over GST control); with ELK3 it was 1.15 fold enrichment (6-mer frequency, TF over GST control).
As for GCTAAA, the binding signal in the experiment with FLI1 is 1.06 fold enrichment (6-mer frequency, TF over GST control); with ELK1, 1.12 fold enrichment (6-mer frequency, TF over GST control); with GABPA, 1.07 fold enrichment (6-mer frequency, TF over GST control); with ERG, 1.07 fold enrichment (6-mer frequency, TF over GST control); in the experiment with ELF1, 1.08 fold enrichment (6-mer frequency, TF over GST control); in the experiment with EHF, 1.06 fold enrichment (6-mer frequency, TF over GST control). For the same sequence, the binding signal with SPI1 was 1.16 fold enrichment (6-mer frequency, TF over GST control); with SPIB, 1.14 fold enrichment (6-mer frequency, TF over GST control); in the experiment with ELK3 it was 1.04 fold enrichment (6-mer frequency, TF over GST control).
Consider ACTTCG, for which the binding signal with FLI1 was 1.38 fold enrichment (6-mer frequency, TF over GST control); in the experiment with ELK1, 1.38 fold enrichment (6-mer frequency, TF over GST control); with GABPA, 1.46 fold enrichment (6-mer frequency, TF over GST control); with ERG, 1.47 fold enrichment (6-mer frequency, TF over GST control); with ELF1, 1.33 fold enrichment (6-mer frequency, TF over GST control); in the experiment with EHF, 1.3 fold enrichment (6-mer frequency, TF over GST control). In addition, the binding signal with SPI1 is 1.44 fold enrichment (6-mer frequency, TF over GST control); with SPIB, 1.39 fold enrichment (6-mer frequency, TF over GST control); with ELK3, 1.49 fold enrichment (6-mer frequency, TF over GST control).
For TTTATG, the binding signal in the experiment with FLI1 was 1.31 fold enrichment (6-mer frequency, TF over GST control); in the experiment with ELK1, 1.21 fold enrichment (6-mer frequency, TF over GST control); with GABPA, 1.4 fold enrichment (6-mer frequency, TF over GST control); with ERG it was 1.21 fold enrichment (6-mer frequency, TF over GST control); in the experiment with ELF1 it was 1.18 fold enrichment (6-mer frequency, TF over GST control); in the experiment with EHF, 1.34 fold enrichment (6-mer frequency, TF over GST control). Besides, the binding signal with SPI1 was 1.34 fold enrichment (6-mer frequency, TF over GST control); with SPIB, 1.29 fold enrichment (6-mer frequency, TF over GST control); in the experiment with ELK3, 1.34 fold enrichment (6-mer frequency, TF over GST control).
